# Test results reported in PubChem BioAssay (Tox21).
# Several values for one entry are separate records, joined by “and”; a condition that tells them apart may be missing. Equal entries are not always repeated. Results filed as inconclusive are left out. Where a call stands in place of a potency, no number is given. More than one record can exist for a structure, and the calls need not agree. Activity calls are given as the source filed them. Unless noted, calls come from the whole dose curve; as a rule, active = well fitted curve in the direction sought with a large enough effect in the repeat runs; inconclusive = weak or mixed curves; inactive = no such curve, though single readings can be large; an effect the other way counts as inactive or inconclusive.
# Legend:
# [1] = qHTS assay to test for compound auto fluorescence at 460 nm (blue) in HEK293 cell free culture (AID 720681)
# Procedure, shortened: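 Compounds were added to cell-free DMEM with 10% FBS and fluorescence read directly. The blue channel used 405 nm excitation and 460 nm emission, with triamterene as the reference fluorophore.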
# [2] = qHTS assay to test for compound auto fluorescence at 535 nm (green) in HEK293 cell free culture (AID 720682)
# Procedure, shortened: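 Cell-free medium (DMEM, 10% FBS) receives compound or DMSO by pintool. Plate read directly at Ex 485/Em 535 nm. Signal converted to fluorescein equivalency.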
# [3] = qHTS assay to test for compound auto fluorescence at 590 nm (red) in HEK293 cell free culture (AID 720683)
# Procedure, shortened: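 Cell-free wells of DMEM with 10% FBS received compound, and intrinsic fluorescence was read at excitation/emission 540/590 nm. Values expressed as equivalence to Rose Bengal sodium.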
# [4] = qHTS assay to test for compound auto fluorescence at 590 nm (red) in HepG2 cell free culture (AID 720684)
# Procedure, shortened: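 Rose Bengal sodium served as the reference for red signal. Test compounds were dispensed into serum-containing MEM (10% FBS) without cells, and plates were read at 540/590 nm.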
# [5] = qHTS assay to test for compound auto fluorescence at 460 nm (blue) in HepG2 cell free culture (AID 720685)
# Procedure, shortened: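 Cell-free plates of MEM plus 10% FBS received 23 nL compound or DMSO vehicle; blue-channel (405/460 nm) intensity scored against triamterene as reference fluorophore.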
# [6] = qHTS assay to test for compound auto fluorescence at 535 nm (green) in HepG2 cell free culture (AID 720686)
# [7] = qHTS assay to test for compound auto fluorescence at 460 nm (blue) in HepG2 cells (AID 720687)
# Procedure, shortened: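 HepG2 cells in MEM with 10% FBS, attached overnight at 37 C, were exposed to compound or DMSO for 1 hr at 37 C, 5% CO2. Blue fluorescence was read at 405/460 nm, with triamterene as reference fluorophore.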
# [8] = qHTS assay to identify small molecule antagonists of the glucocorticoid receptor (GR) signaling pathway - cell viability counter screen (AID 720693); note: nearly all actives have a fitted effect of over 55% in size
# [9] = qHTS assay for identifying genotoxic compounds that show differential cytotoxicity against isogenic chicken DT40 cell lines with known DNA damage response pathways - wild type cell line (AID 743012); note: nearly all actives have a fitted effect of over 60% in size; note: potency is the fitted concentration of half-maximal effect
# Procedure, shortened: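 Endpoint: CellTiter-Glo luminescence, 30 min RT. Cells: wild type DT40, 300/well. Exposure: compounds in DMSO, 40 h, 37 C/5% CO2, after ~0.5 h pre-incubation.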
# [10] = qHTS assay for identifying genotoxic compounds that show differential cytotoxicity against isogenic chicken DT40 cell lines with known DNA damage response pathways - Rad54/Ku70 mutant cell line (AID 743015); note: nearly all actives have a fitted effect of over 60% in size; note: potency is the fitted concentration of half-maximal effect
# [11] = qHTS assay to identify small molecule antagonists of the androgen receptor (AR) signaling pathway - cell viability counter screen (AID 743033; note: nearly all actives have a fitted effect of over 45% in size)
# [12] = qHTS assay to identify small molecule antagonists of the androgen receptor (AR) signaling pathway using the MDA cell line - cell viability counter screen (AID 743041; note: nearly all actives have a fitted effect of over 45% in size)
# Procedure, shortened: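 Cytotoxicity counter screen: MDA-kb2 AR-luc cells, compound + R1881, 16 h, 37C, 0% CO2; CellTiter-Fluor added at 15.5 h, fluorescence read after 30 min.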
# [13] = molecular target: Glucocorticoid receptor (Homo sapiens) (UniProt P04150); assay: qHTS assay to identify small molecule agonists of the glucocorticoid receptor (GR) signaling pathway (AID 720691; active = well fitted activation curve with a large enough effect in the signal ratio in the repeat runs, not every such curve was filed as active; the % refers to the signal ratio); settings: GR-bla HeLa, beta-lactamase reporter ratio, 18 h; activation: at 62.4 µM (top of the series)
# Procedure, shortened: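 Measures GR pathway activation through a GRE-beta-lactamase reporter stably integrated in HeLa cells, with 18 h compound treatment at 37 C and fluorescence detection using a FRET substrate.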
# [14] = molecular target: Glucocorticoid receptor (Homo sapiens) (UniProt P04150); assay: qHTS assay to identify small molecule antagonists of the glucocorticoid receptor (GR) signaling pathway (AID 720692; active = well fitted inhibition curve with a large enough effect in the signal ratio in the repeat runs, not every such curve was filed as active; the % refers to the signal ratio)
# Procedure, shortened: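 Tox21 10K library screened in concentration-response for blockade of dexamethasone (5 nM final)-induced GRE-bla reporter activity in HeLa cells; 18 h treatment, fluorescence read.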
# [15] = qHTS assay for identifying genotoxic compounds that show differential cytotoxicity against isogenic chicken DT40 cell lines with known DNA damage response pathways - Rev3 mutant cell line (AID 743014); note: nearly all actives have a fitted effect of over 55% in size
# Chain of Glucocorticoid receptor (Homo sapiens) (P04150 whole entry, looked up): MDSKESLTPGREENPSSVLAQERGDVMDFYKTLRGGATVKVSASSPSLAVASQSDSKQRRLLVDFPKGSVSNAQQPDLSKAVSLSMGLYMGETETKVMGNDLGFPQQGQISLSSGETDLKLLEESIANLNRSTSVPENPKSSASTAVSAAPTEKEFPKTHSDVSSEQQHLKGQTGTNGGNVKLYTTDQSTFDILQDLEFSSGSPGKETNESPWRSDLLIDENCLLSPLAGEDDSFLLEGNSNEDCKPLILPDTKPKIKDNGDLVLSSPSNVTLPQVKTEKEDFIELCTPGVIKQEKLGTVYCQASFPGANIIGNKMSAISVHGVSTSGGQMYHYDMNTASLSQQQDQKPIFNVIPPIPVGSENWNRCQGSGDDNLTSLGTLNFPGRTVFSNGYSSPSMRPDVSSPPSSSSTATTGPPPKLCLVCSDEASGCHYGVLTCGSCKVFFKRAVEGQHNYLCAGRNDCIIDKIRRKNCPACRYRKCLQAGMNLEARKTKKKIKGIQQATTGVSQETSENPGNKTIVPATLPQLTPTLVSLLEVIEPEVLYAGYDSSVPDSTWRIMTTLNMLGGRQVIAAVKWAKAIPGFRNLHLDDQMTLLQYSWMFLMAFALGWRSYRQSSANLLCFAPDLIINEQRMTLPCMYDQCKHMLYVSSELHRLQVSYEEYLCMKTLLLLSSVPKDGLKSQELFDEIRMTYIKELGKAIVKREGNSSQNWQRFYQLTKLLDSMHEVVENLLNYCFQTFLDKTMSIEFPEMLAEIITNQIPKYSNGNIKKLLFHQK
SMILES,outcome [1],outcome [2],outcome [3],outcome [4],outcome [5],outcome [6],outcome [7],outcome [8],Potency [9],Potency [10],Potency [11],Potency [12],Potency [13],Potency [14],Potency [15]
CCCCOC(=O)COc1ccc(Cl)cc1Cl,inactive,inactive,inactive,inactive,inactive,inactive,inactive,inactive,inactive,inactive,inactive,inactive,–,–,–
Oc1cccc2ccccc12,inactive,inactive,inactive,inactive,inactive,inactive,inactive,inactive,inactive,inactive,inactive,inactive,inactive,inactive,inactive
O=C(O)CCCC[C@@H]1SC[C@@H]2NC(=O)N[C@@H]21,inactive,inactive,inactive,inactive,inactive,inactive,inactive,inactive,inactive,inactive,inactive,inactive,inactive,inactive,inactive
O=C(O)CC(C(=O)O)C(CC(=O)O)C(=O)O (stereo not given),inactive,inactive,inactive,inactive,inactive,inactive,inactive,inactive,inactive,inactive,inactive,inactive,inactive,inactive,inactive
CC(C)(C)[C@@H](O)[C@@H](Cc1ccc(Cl)cc1)n1cncn1,inactive,inactive,inactive,inactive,inactive,inactive,inactive,inactive,inactive and 48.5 µM (active),61.1 µM (active),inactive,inactive,inactive,inactive,–
O=C(Oc1ccccc1)c1ccccc1,inactive,inactive,inactive,inactive,inactive,inactive,inactive,inactive,inactive,inactive,inactive,inactive,–,–,–
O=c1[nH]nnc2ccccc12,inactive,inactive,inactive,inactive,inactive,inactive,inactive,inactive,inactive,inactive,inactive,inactive,–,–,–
O=C=NCCCCCCN=C=O,inactive,inactive,inactive,inactive,inactive,inactive,inactive,inactive,inactive,inactive,inactive,inactive,–,–,inactive
COc1ccc(Nc2ccccc2)c(C)c1,inactive,inactive,inactive,inactive,inactive,inactive,inactive,inactive,inactive,inactive,inactive,inactive,inactive,inactive,inactive
C=C(C)C(=O)O[C@H]1C[C@@H]2CC[C@@]1(C)C2(C)C,inactive,inactive,inactive,inactive,inactive,inactive,inactive,inactive,inactive,inactive,inactive,inactive,–,–,–
CCOC(=O)NNc1nncc2ccccc12,inactive,inactive,inactive,inactive,inactive,inactive,inactive,inactive,inactive,inactive,inactive,inactive,inactive,–,inactive
CSCCC=O,inactive,inactive,inactive,inactive,inactive,inactive,inactive,inactive,inactive,inactive,inactive,inactive,inactive,inactive,–
CC(C)CC(=O)CC(C)C,inactive,inactive,inactive,inactive,inactive,inactive,inactive,inactive,inactive,inactive,inactive,inactive,–,–,–
